The nature of experiment [1]: qHTS assay to identify small molecule inhibitors of chordoma cells - UCH-1 (AID 1259355). Further: nearly all actives have a fitted effect of over 55% in size. In a few lines:
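800 cells/well, overnight attach; compounds pinned at 15 concs, then auranofin/camptothecin/doxorubicin/rubitecan/topotecan combo added; 48hr 37 C, 5% CO2; CellTiter-Glo, 30min RT, luminescence.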
(Quantitative high-throughput screening tests each substance at several concentrations.)

The nature of experiment [2]: qHTS assay to identify small molecule inhibitors of chordoma cells - UCH-2 (AID 1259356). Further: series mostly up to about 46 µM.
The target in experiment [3] is Atrial natriuretic peptide receptor 1 (Homo sapiens) (UniProt P16066). Nature of the experiment: Natriuretic polypeptide receptor (hNpr1) antagonism - Pilot screen (AID 1347049; calls by dose curve;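 further: HEK293 cells with hNpr1 and GloSensor cGMP luciferase stimulated by 0.1 nM hNppA; agonist-evoked cGMP luminescence read 20 min after hNppA addition; series mostly up to about 58 µM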). A digest of the protocol:
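Receptor antagonism read as cGMP-dependent luminescence in hNpr1/pGS-40F HEK293 cells: pre-read after 30 min compound exposure, post-read 20 min after hNppA agonist at 0.1 nM final, all at room temperature, protected from light; A-71915 titration as control.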

The target of experiment [4] is Atrial natriuretic peptide receptor 2 (Homo sapiens) (UniProt P20594). As to the kind of experiment: Natriuretic polypeptide receptor (hNpr2) antagonism - Pilot subtype selectivity assay (AID 1347050; calls by dose curve). In a few lines: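 Antagonist mode: compounds (LOPAC1280, seven 1:5 dilutions) added 30 min before 1 nM hNppC stimulation of hNpr2-HEK293 cGMP-sensor cells; luminescence read before and 20 min after agonist at ambient temperature.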
Chain of Atrial natriuretic peptide receptor 2 (Homo sapiens) (P20594 whole entry, looked up): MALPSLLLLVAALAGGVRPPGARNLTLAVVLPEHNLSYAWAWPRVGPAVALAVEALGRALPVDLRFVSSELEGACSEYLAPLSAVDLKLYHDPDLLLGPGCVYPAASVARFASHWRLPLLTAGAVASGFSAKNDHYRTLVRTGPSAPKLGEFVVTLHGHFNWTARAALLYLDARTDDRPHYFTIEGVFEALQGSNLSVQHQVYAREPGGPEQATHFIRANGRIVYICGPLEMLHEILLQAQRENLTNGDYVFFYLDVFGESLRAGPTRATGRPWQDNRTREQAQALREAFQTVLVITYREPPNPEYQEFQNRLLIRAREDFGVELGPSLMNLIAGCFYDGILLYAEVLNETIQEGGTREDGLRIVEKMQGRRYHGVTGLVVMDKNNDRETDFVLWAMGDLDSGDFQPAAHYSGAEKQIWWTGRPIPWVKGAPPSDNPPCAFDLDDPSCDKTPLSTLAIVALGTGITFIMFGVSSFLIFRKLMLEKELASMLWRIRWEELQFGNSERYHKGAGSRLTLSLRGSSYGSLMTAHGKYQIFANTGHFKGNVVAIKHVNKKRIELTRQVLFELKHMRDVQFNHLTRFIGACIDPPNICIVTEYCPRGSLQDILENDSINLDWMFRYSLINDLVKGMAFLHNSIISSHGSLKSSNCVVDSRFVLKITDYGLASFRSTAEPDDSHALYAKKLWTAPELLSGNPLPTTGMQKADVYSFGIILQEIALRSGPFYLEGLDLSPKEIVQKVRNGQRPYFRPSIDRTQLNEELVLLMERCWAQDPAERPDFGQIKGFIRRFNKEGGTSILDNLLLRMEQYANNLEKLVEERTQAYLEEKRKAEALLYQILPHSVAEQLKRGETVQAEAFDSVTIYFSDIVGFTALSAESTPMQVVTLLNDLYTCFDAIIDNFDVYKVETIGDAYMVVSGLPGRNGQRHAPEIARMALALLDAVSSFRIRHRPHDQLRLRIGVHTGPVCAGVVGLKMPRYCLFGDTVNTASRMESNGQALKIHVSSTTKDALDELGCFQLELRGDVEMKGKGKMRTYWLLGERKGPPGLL

The nature of experiment [5]: NS1 protein of Zika virus - qHTS assay to identify small molecule inhibitors in human HEK 293 cells (AID 1347053). Further: series mostly up to about 46 µM; nearly all actives have a fitted effect of over 55% in size. A digest of the protocol: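 In this cell-based screen, HEK 293 cultures received compound for one hour before Zika MR766 at MOI = 0.5. NS1 was quantified 24 hours later by TR-FRET, normalized to virus-free wells and infected wells.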
Experiment [6] addresses T1, Tyrosine-protein phosphatase non-receptor type substrate 1 (Homo sapiens) + Leukocyte surface antigen CD47 (Homo sapiens) (UniProt P78324+Q08722). As to the kind of experiment: CD47-SIRPalpha protein protein interaction - LANCE assay qHTS validation (AID 1347057; active means well fitted curve in the direction sought with a large enough effect in the signal ratio, with a control signal flat, not every such curve was filed as active; the % refers to the signal ratio; further: series mostly up to about 38 µM). A digest of the protocol:
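Inhibition of soluble CD47/SIRPalpha ectodomain association by titrated compounds, measured as 665/615 nm time-resolved FRET ratio after sequential 30 min room-temperature incubations.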
In general terms: Time-resolved FRET reads energy transfer from a long-lived donor to a nearby acceptor.

Experiment [7] has as its target T1, Tyrosine-protein phosphatase non-receptor type substrate 1 (Homo sapiens) + Leukocyte surface antigen CD47 (Homo sapiens). Nature of the experiment: CD47-SIRPalpha protein protein interaction - Alpha assay qHTS validation (AID 1347059).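 Further: bead proximity luminescence from CD47 binding SIRPalpha after compound preincubation with SIRPalpha.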 In a few lines: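 AlphaScreen signal between CD47-His (12.5 nM) and biotin-SIRPalpha (25 nM) soluble extracellular domains, bead-captured via Ni-NTA and streptavidin. Compounds, in 7-point titrations, met SIRPalpha 30 min before CD47; PBS pH 7.4 with 0.05% IGEPAL.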

Experiment [8] addresses Parathyroid hormone/parathyroid hormone-related peptide receptor (Homo sapiens) (UniProt Q03431). Nature of the experiment: qHTS for PTHR1 Agonists: Optimization Screen against the NCGC LOPAC library (AID 1347079).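 Further: GloSensor cAMP luminescence in HEK-293 GP2 cells expressing human PTHR1 with IBMX.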 A digest of the protocol:
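Signal increase flags agonism. GP2 cells, derived from HEK-293, express human PTHR1 and a GloSensor cAMP construct.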

The nature of experiment [9]: qHTS of pediatric cancer cell lines to identify multiple opportunities for drug repurposing: Primary screen for TC32 cells (AID 1347089). Further: nearly all actives have a fitted effect of over 60% in size. In a few lines: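 Luminescent CellTiter-Glo read-out of metabolically active TC32 cells after 48 h compound exposure. Primary: MIPE 11-point, 0.78 nM–46 µM; NPC 8-point, 0.59 nM–46 µM. Confirmatory: 11-point dilutions.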
A short description of experiment [10]: qHTS of pediatric cancer cell lines to identify multiple opportunities for drug repurposing: Primary screen for DAOY cells (AID 1347090). Further: series mostly up to about 46 µM; nearly all actives have a fitted effect of over 55% in size. A digest of the protocol: (§1)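 Cell viability, CellTiter-Glo luminescence; 500-1,000 cells/well, 8- or 11-point titration, 48 h compound exposure at 37 degrees C, 5% CO2. Controls: DMSO neutral, bortezomib 2.3 µM final as positive.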

The nature of experiment [11]: qHTS of pediatric cancer cell lines to identify multiple opportunities for drug repurposing: Primary screen for SJ-GBM2 cells (AID 1347091). A digest of the protocol:
as §1

Experiment [12] is described as follows: qHTS of pediatric cancer cell lines to identify multiple opportunities for drug repurposing: Primary screen for A673 cells (AID 1347092). Further: nearly all actives have a fitted effect of over 45% in size. Further: potency means the concentration at half of the fitted maximal effect. In a few lines:
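A673 cells (500-1,000 cells/well in growth media) were pre-incubated 5 h at 37 degrees C, then exposed to compounds for 48 h. Viability was read as CellTiter-Glo luminescence; concentration-response curves came directly from the primary screen.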

Experiment [13] can be described thus: P-glycoprotein substrates identified in KB-8-5-11 adenocarcinoma cell line, qHTS therapeutic library screen (AID 1346987). Further: series mostly up to about 44 µM; nearly all actives have a fitted effect of over 65% in size. A digest of the protocol:
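In this qHTS, P-gp-rich KB-8-5-11 cells received library compounds across a concentration range. Viability was quantified by luminescence after 72 h at 37 degree C.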

Experiment [14] has as its target T1, Tyrosine-protein phosphatase non-receptor type substrate 1 (Homo sapiens) + Leukocyte surface antigen CD47 (Homo sapiens). Nature of the experiment: CD47-SIRPalpha protein protein interaction - HTRF assay qHTS validation (AID 1347058; active means well fitted curve in the direction sought with a large enough effect in the signal ratio, not every such curve was filed as active; the % refers to the signal ratio; further: series mostly up to about 38 µM). A digest of the protocol: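 Soluble extracellular domains (6His-CD47, Avi-tag-biotinylated SIRPalpha) in PBS pH 7.4 with 0.05% IGEPAL CA-630. Compounds were preincubated 30 min at RT with CD47 and anti-His-Eu, then SIRPalpha and SAV-XL665 were added. TR-FRET 665/615 ratio.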

A short description of experiment [15]: Natriuretic polypeptide receptor (hNpr1) antagonism - Pilot counterscreen GloSensor control cell line (AID 1347045; calls by dose curve; further: series mostly up to about 38 µM). In a few lines: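 HEK293 cGMP-sensor cells; 2% GloSensor reagent 2 h RT; LOPAC compounds in 1:5 titrations 30-50 min; 50 uM SNP 20 min; luminescence pre-read and post-read.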
In general terms: A counterscreen serves to expose hits that act by an unwanted route or on another target.

Each structure is given as a SMILES string. Results filed as inconclusive are left out. Activity calls are given as the source filed them. Unless noted, the call rests on the fitted dose curve; in most records, active means well fitted curve in the direction sought with a large enough effect; inconclusive means small, poorly fitted or top-dose-only effect, or another doubt; inactive means no such curve, though single readings can be large; an effect the other way counts as inactive or inconclusive.

Chain of Parathyroid hormone/parathyroid hormone-related peptide receptor (Homo sapiens) (Q03431 whole entry, looked up): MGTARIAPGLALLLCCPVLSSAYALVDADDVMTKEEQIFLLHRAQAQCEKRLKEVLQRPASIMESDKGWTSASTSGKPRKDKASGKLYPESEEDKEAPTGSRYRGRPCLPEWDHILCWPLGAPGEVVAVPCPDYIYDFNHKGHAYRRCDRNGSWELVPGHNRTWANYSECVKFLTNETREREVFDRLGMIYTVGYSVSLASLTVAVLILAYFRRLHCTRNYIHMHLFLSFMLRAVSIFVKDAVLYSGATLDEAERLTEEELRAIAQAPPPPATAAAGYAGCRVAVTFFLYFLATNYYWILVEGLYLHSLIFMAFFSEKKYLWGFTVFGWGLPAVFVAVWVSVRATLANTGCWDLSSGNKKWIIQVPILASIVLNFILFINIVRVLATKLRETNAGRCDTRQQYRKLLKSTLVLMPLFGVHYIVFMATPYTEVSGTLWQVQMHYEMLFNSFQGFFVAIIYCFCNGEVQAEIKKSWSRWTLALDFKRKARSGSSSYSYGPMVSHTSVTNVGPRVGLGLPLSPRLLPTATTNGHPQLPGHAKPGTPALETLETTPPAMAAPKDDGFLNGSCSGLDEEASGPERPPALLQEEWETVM
Chain of Atrial natriuretic peptide receptor 1 (Homo sapiens) (P16066 whole entry, looked up): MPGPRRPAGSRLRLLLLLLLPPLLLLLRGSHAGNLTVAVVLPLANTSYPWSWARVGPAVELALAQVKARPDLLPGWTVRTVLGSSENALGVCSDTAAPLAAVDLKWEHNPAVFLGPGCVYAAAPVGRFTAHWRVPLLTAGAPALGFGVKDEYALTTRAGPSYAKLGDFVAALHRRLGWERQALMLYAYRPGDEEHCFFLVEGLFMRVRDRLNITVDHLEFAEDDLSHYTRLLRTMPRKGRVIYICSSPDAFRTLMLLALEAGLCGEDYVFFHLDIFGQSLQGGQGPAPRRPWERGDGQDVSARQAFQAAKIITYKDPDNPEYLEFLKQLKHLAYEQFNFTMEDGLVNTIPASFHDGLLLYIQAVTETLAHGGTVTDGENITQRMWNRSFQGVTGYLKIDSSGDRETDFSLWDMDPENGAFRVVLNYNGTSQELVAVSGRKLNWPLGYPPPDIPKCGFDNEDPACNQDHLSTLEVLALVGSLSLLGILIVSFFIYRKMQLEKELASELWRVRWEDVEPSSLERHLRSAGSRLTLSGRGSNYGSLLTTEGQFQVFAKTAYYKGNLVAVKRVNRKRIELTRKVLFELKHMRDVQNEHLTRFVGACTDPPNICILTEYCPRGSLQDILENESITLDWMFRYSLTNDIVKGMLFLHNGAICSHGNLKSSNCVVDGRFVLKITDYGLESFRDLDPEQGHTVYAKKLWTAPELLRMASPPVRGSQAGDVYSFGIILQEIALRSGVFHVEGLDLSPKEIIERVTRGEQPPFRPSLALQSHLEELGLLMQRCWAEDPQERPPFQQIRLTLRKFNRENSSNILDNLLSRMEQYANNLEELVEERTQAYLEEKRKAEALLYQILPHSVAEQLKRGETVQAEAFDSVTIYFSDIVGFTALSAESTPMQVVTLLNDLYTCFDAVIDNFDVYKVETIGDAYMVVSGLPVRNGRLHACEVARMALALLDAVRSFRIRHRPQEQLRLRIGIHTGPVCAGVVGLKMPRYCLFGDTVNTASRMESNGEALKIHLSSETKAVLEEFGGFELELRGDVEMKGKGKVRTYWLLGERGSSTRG
T1 sequence (P78324 whole entry, looked up, the tested form may be a part): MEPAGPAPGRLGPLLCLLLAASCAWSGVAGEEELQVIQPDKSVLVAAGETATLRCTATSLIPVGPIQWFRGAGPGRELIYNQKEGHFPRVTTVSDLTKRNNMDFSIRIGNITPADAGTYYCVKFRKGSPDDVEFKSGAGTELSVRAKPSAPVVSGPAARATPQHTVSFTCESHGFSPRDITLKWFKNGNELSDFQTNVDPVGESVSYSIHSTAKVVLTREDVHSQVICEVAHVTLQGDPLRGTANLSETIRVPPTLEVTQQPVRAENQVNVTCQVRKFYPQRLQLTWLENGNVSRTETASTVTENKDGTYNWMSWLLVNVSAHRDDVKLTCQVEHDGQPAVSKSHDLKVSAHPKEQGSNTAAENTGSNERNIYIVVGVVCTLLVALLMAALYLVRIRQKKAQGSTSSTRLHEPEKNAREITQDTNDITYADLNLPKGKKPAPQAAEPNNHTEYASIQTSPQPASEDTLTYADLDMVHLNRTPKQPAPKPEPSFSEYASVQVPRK
T1 sequence (Q08722 whole entry, looked up, the tested form may be a part): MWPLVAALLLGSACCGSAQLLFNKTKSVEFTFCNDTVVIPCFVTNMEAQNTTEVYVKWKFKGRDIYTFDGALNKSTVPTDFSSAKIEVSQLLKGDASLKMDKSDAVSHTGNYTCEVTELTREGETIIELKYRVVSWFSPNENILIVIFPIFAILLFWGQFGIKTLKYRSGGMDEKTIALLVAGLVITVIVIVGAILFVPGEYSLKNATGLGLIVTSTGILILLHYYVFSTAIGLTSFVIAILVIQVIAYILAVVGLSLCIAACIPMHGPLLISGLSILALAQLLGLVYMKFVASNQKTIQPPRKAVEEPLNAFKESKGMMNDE

Take `CCn1nc(C(=O)O)c(=O)c2cc3c(cc21)OCO3`: the Potency entry in experiment [1], in experiment [2], in experiment [3], in experiment [4], in experiment [7] and in experiment [9] was “inactive” each time. In addition, the Potency entry in [10], in experiment [11] and in [12] was “inactive” each time. Also, the outcome in experiment [5], in [6] and in experiment [8] was inactive.

With `CNCCC(Oc1ccccc1OC)c1ccccc1` (stereo not given), the Potency entry in experiment [1], in experiment [2], in experiment [13], in [3], in experiment [4] and in experiment [9] was “inactive” in each case. In addition, the Potency result in experiment [10], in [11] and in experiment [12] was “inactive” in each case. Besides, the compound was classed as inactive in experiment [5], in experiment [6], in experiment [14] and in experiment [8].

Regarding `COc1cc(C(=O)OCCCN2CCCN(CCCOC(=O)c3cc(OC)c(OC)c(OC)c3)CC2)cc(OC)c1OC`, the Potency entry in experiment [2], in experiment [15], in experiment [3], in [4], in experiment [7] and in [9] was “inactive” each time. Besides, the Potency entry in experiment [10] is “inactive”. The compound was classed as inactive in experiment [5], in experiment [6], in experiment [14] and in experiment [8].

As for `COc1cc(Cc2cnc(N)nc2N)cc(OC)c1OC`, the Potency entry in experiment [1], in experiment [2], in experiment [13], in [15], in experiment [3] and in experiment [4] was “inactive” throughout. In addition, the Potency result in [7], in experiment [9], in experiment [10], in [11] and in [12] was “inactive” each time. In addition, the outcome in experiment [5], in experiment [6] and in experiment [8] was inactive.

For `CC(C)COCC(CN(Cc1ccccc1)c1ccccc1)N1CCCC1` (stereo not given), the Potency result in experiment [1], in experiment [2], in experiment [15], in [3] and in [4] was “inactive” throughout. In addition, the outcome in experiment [5], in [6] and in experiment [8] was inactive. For the same compound, the Potency in experiment [12] is 26.6 µM (active).

As to `CC(C)(C)NCC(O)c1cc(O)cc(O)c1` (stereo not given), the Potency entry in [1], in experiment [2], in experiment [13], in [15], in experiment [3] and in [4] was “inactive” each time. The Potency entry in [7], in experiment [9], in experiment [10], in experiment [11] and in experiment [12] was “inactive” in each case. Moreover, the result in experiment [5] and in experiment [6] was inactive.

As for `O=c1[nH]c(=O)n([C@H]2C[C@H](O)[C@@H](CO)O2)cc1Br`, the Potency result in experiment [2], in experiment [13], in [3], in experiment [4], in experiment [7] and in experiment [10] was “inactive” in each case. The Potency result in [11] and in experiment [12] was “inactive” throughout. For the same compound, the compound was classed as inactive in experiment [5], in experiment [6], in experiment [14] and in [8].

As for `CCN(CC)CCNC(=O)c1cc(S(C)(=O)=O)ccc1OC`, the Potency entry in experiment [1], in [2], in experiment [13], in experiment [15], in experiment [3] and in experiment [4] was “inactive” throughout. The Potency entry in experiment [9], in experiment [11] and in [12] was “inactive” each time. Further, the result in experiment [5], in [6] and in experiment [8] was inactive.

For `CCCCNC(=O)NS(=O)(=O)c1ccc(C)cc1`, the Potency entry in [1], in experiment [2], in experiment [3], in experiment [4], in experiment [7] and in experiment [9] was “inactive” each time. The Potency entry in experiment [10], in experiment [11] and in [12] was “inactive” in each case. The result in experiment [5], in [6] and in experiment [8] was inactive.

Regarding `FC(F)(F)c1ccccc1-n1ccnc1`, the Potency result in experiment [1], in experiment [2], in experiment [13], in experiment [15], in experiment [3] and in experiment [4] was “inactive” throughout. The Potency result in [7], in experiment [9], in experiment [10], in experiment [11] and in experiment [12] was “inactive” throughout. The outcome in experiment [5], in [6] and in experiment [8] was inactive.

Turning to `NS(=O)(=O)c1cc2c(cc1Cl)NC(C1CC3C=CC1C3)NS2(=O)=O` (stereo not given), the Potency result in experiment [1], in [2], in experiment [13], in [15], in experiment [3] and in [4] was “inactive” in each case. Further, the Potency entry in [7], in experiment [9], in experiment [11] and in experiment [12] was “inactive” in each case. The outcome in experiment [5], in experiment [6] and in experiment [8] was inactive.

The record behind these values is PubChem BioAssay (NCATS).
